HEK293 tox: HEK 293 cell cytotoxicity; HEK 293 viability, ATP luminescence (CellTiter-Glo), 48-72 h; AID 1345083; Potency, µM (highest dose often 115 µM), for the others: at the top dose activity change, negative = cytotoxicity, usual class: inhibitors; 94,000 tested, 6.6% active; further: nearly all actives have a fitted effect of over 60% in size
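qHTS cytotoxicity; HEK 293, 250 cells/well; compound pinned; 48 or 72 hr, 37 degree Celsius, 5% CO2, 95% humidity; CellTiter-Glo, 10 min RT; luminescence (ATP).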
NIH3T3 tox: NIH 3T3 cell cytotoxicity; NIH 3T3 viability, CellTiter-Glo ATP luminescence, 48-72 h; AID 1345082; Potency, µM (doses to about 96.7 µM), inactives show at the top dose activity change, negative = cytotoxicity, hits mostly inhibitors; 94,000 tested, 4.3% active; further: nearly all actives have a fitted effect of over 55% in size
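Viability of NIH 3T3 cells after 48 or 72 hr compound treatment at 37 °C was assessed by CellTiter-Glo, with luminescence imaged following a 10 min room-temperature step.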
GPT2 inhibitor: GPT2 alanine aminotransferase inhibition; Potency, µM (doses to about 57.7 µM), inactives show top-dose activity change, negative = inhibition, most hits filed as inhibitors; 100,000 tested, 0.25% active; Q8TD30; Recombinant GPT2, coupled pyruvate oxidase/HRP Amplex Red fluorescence; further: nearly all actives have a fitted effect of over 60% in size
Target sequence (Q8TD30 whole entry, looked up): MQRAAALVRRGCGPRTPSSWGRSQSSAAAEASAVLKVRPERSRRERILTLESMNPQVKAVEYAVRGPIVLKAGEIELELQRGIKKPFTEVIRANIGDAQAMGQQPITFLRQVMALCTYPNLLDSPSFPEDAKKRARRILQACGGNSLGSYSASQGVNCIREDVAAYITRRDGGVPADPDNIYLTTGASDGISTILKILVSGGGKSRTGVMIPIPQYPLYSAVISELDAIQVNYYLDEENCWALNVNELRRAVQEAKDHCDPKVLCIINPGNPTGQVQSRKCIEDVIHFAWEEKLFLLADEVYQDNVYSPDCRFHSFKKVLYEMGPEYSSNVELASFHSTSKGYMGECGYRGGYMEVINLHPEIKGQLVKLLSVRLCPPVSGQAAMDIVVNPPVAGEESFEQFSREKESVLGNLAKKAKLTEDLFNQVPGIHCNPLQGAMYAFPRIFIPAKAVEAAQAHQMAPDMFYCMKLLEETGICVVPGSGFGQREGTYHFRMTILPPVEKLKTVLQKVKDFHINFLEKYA
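Inhibition is scored from Amplex Red fluorescence generated when pyruvate oxidase and HRP act on pyruvate released by GPT2. Reactions contain 10ng/uL enzyme, 250uM a-KG and 2mM L-alanine and run 30 min at room temperature.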
Luciferase inh: inhibitors of firefly (Photinus pyralis) luciferase. Potency, µM (highest dose often 115 µM), hits mostly inhibitors. 76,000 tested, 2.5% active. AID 1347043. P08659. purified P. pyralis luciferase, luminescence, biochemical; further: nearly all actives have a fitted effect of over 65% in size
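Purified 10nM P. pyralis luciferase with 10uM D-luciferin and 10uM ATP in 50mM Tris acetate pH 7.5, 10mM Mg acetate, 0.01% Tween-20, 0.05% BSA. qHTS titration; luminescence read by CCD imager.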
NPR1 antag: human Npr1 receptor antagonism. P16066. HEK293 hNpr1 GloSensor cGMP, ANP-stimulated luminescence. Potency, µM (top dose mostly 46.3 µM), without a hit: at the top dose activity change, negative = inhibition, actives largely listed as inhibitors. 76,000 tested, 1.6% active. AID 1347048; calls by dose curve; further: nearly all actives have a fitted effect of over 60% in size
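Compound pre-incubated 30 min at room temperature on GloSensor-loaded HEK293 cells stably carrying hNpr1 and the pGS-40F cGMP biosensor. Stimulation uses hNppA at 0.1 nM final; luminescence is taken at baseline and 20 min post-agonist.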
An asterisk follows results filed as active; i = inactive; ? = inconclusive; · = not tested or not shown; ! = repeats disagree; [ ] = remark or other dose. A selection: hits, their analogues and other compounds. The true share with any hit is near 10%. Unless noted, the call rests on the fitted dose curve; in most records, active means well fitted curve in the direction sought with a large enough effect; inconclusive means small, poorly fitted or top-dose-only effect, or another doubt; inactive means no such curve, though single readings can be large; an effect the other way counts as inactive or inconclusive. On the % scale 0 is the no-effect control and ±100 the full control effect; potency means the concentration at half of the fitted maximal effect.

SMILES	HEK293 tox	NIH3T3 tox	GPT2 inhibitor	Luciferase inh	NPR1 antag
CCN(CCCNC(=O)CCn1ccn2nc3c(c2c1=O)CCCC3)c1ccccc1	?	-29%	i	i	-8%
COc1ccccc1C(=O)N1CCCC(n2cc(-c3noc(C)n3)nn2)C1 (stereo not given)	1%	-6%	i	i	1%
Cc1ccc(NC(=O)N2CCc3c(C(=O)NCc4ccncc4)cccc32)cc1	32µM*	-26%	i	0.56µM*	13µM*
Cc1noc2c(NC3CCN(C)CC3)cc(-c3ccccc3)nc12	100µM*	?	-13%[88.5 µM]	i	1%[70.6 µM]
O=C(CC1C(=O)NCCN1Cc1cccc(Oc2ccccc2)c1)NCc1ccco1 (stereo not given)	25µM*	?	3%	i	6%
Cc1ccc(C)c(Cn2ccn3nc4c(c3c2=O)CCCC4)c1	40µM*	?	i	i	-1%
COCCNC(=O)c1nc(-c2ccc(OC)cc2)c2ccccn12	?	?	i	·	·
CC(=O)N1CCn2cc(C(=O)Nc3ccc(Cl)cc3Cl)nc2C1	-28%	?	?	·	·
COc1ccc(CN(C)CC2CCN(CCc3ccc(F)cc3)CC2)cc1Cn1cccn1	28µM*	40µM*	i	i	-3%
O=C(Cc1cccc(OC(F)(F)F)c1)Nc1ccc(CCCCc2nnc(NC(=O)Cc3ccccn3)s2)nn1	·	·	1%	·	·
CN(Cc1cccnc1)Cc1nc(C2(O)CCN(Cc3ccc(F)cc3)CC2)cs1	?	?	1%[88.5 µM]	i	?
Cc1ccc(CN2C[C@H](O)C[C@H]2c2nc(-c3ccc(F)cc3)no2)cc1	?	?	-25%[88.5 µM]	i	2%[70.6 µM]
COc1ccc(C)cc1NC(=O)N1C[C@@H](F)C[C@H]1C(=O)N1CCCCC1	1%	35µM*	4%	i	-13%
COc1ccccc1-c1cccc(CN2CCCC(C(=O)N3CCCC3)C2)c1 (stereo not given)	?	?	0%	·	·
Cc1ccc(-c2noc([C@@H]3C[C@@H](O)CN3C3CCCCC3)n2)cc1F	-20%[172 µM]	-29%[174 µM]	-12%[88.5 µM]	50µM*	3%[70.6 µM]
O=C(COc1cccc(-c2nnc3n2CCCC3)c1)N1CCN(c2ccc(F)cc2)CC1	?	?	i	i	-1%
Cc1ccc2oc(C(=O)N(C)Cc3cc(-c4ccccc4)no3)c(C)c2c1	?	-18%	-2%	i	3%
Cc1ccc(-c2nnc3ccc(NCCc4ccccc4)nn23)nc1	56µM*	45µM*	-12%[88.5 µM]	i	-7%[70.6 µM]
Cc1nc(-c2ccc(OC3CCN(C(=O)c4nn(C)c5ccccc45)C3)cc2)no1 (stereo not given)	45µM*	?	i	i	-21%
Cc1cc2nc3n(c(=O)c2n1CC(=O)Nc1ccc(F)cc1F)CCC3	-16%	-20%	i	i	2%
COCC1CN(C2CCC2)CC12CCN(Cc1cccc(OC)c1OC)CC2 (stereo not given)	45µM*	?	i	i	-2%
O=C(c1ccc(F)cc1)N1CCC2(CC1)CCN(CCc1ccccc1)c1ccccc1O2	40µM*	?	i	i	0%
O=C(O)[C@]12CCCN[C@@H]1CCN(Cc1ccccc1OCCn1ccnc1)C2	2%	-11%	-6%	i	1%
O=C(NCc1ccc(Cl)cc1)[C@@H]1Cc2nc[nH]c2CN1Cc1ccc(Cl)cc1	32µM*	45µM*	1%[88.5 µM]	i	?
COc1ccnc(-c2nnc3ccc(Nc4cc(OC)c(OC)c(OC)c4)nn23)c1	?	50µM*	-14%[88.5 µM]	i	2%[70.6 µM]
SMILES	HEK293 tox	NIH3T3 tox	GPT2 inhibitor	Luciferase inh	NPR1 antag
CC(C)N1[N]C(=C2C=c3cc(O)ccc3=N2)c2c(N)ncnc21	·	·	0.61µM*	·	·
O=C(c1cc2c(s1)CCCC2)N1CCc2c(nc3cc[nH]n3c2=O)C1	14%	i	-10%	i	-16%
CCCNc1cc(N2CCC(CCC(=O)Nc3cccc(C)c3)CC2)ncn1	i	0%	?	20µM*	-23%
NC(=O)Cn1ccc2cc(OCC3CCN(c4cc(NC5CC5)ncn4)CC3)cnc21	25µM*	?	1%[88.5 µM]	?	18µM*
COc1ccccc1C(C)N(C)C(=O)c1csc2nc(-c3ccccc3C)cn12 (stereo not given)	35µM*	?	i	?	-9%
COCCN1C[C@H]2CN(Cc3ccc(C(F)(F)F)cc3)CCN2C1=O	?	-9%[138 µM]	2%[88.5 µM]	i	-14%[70.6 µM]
OCC1CCN(c2ccc(-c3nc(CCCc4ccccc4)no3)cn2)CC1	?	?	?	?	13µM*
CC(C)c1ccc(S(=O)(=O)N2CCCC2Cc2noc(Cc3ccccc3)n2)cc1 (stereo not given)	25µM*	?	i	·	·
O=c1c2nc(-c3ccc(Cl)cc3)ccc2ncn1Cc1ccccn1	?	?	-4%[88.5 µM]	i	0%[70.6 µM]
O=C(Cn1c(=O)oc2cc(Cl)ccc21)N1CCc2n[nH]c(=O)n2CC1	i	i	i	i	-1%
C[C@H]1CCCN1C(=O)c1nnc(CNCc2ccc3c(c2)OCO3)n1-c1cccnc1	2%[172 µM]	?	i	i	1%[70.6 µM]
CCc1nn(-c2ccccc2)c(Oc2ccc(C)cc2)c1CCC(=O)N1CCSCC1	40µM*	?	-15%	i	-4%
O=C(NCCn1cccc1-c1nc(-c2ccc3c(c2)OCO3)no1)c1ccccc1Cl	?	-30%	i	i	-2%
O=C1COC[C@H]([C@H](O)c2ccc(NC(=O)C3CCCC3)cc2)N1	3%[172 µM]	1%[174 µM]	-4%[88.5 µM]	i	-1%[70.6 µM]
COCc1nncn1C1CCN(C(=O)c2ccc(F)c(F)c2)CC1	7%	i	i	i	1%
O=C(CCc1ccc(O)cc1)N[C@H]1CC[C@H](Nc2nccc(-c3cccnc3)n2)C1	40µM*	50µM*	-24%	i	-12%
Cc1nn(-c2ccc(C(C)C)cc2)c(C)c1[C@@H]1C=C[C@@H](NCc2cccc(Cl)c2)C1	10µM*	13µM*	i	45µM*	?
O=C(c1ccncc1)N1CCC2(CC1)N=C(c1ccc(Cl)cc1)NO2	?	-16%	i	i	-19%
